# Results as given in ChEMBL document CHEMBL5308504, “Tm Shift (DSF) assay results for EUbOPEN Chemogenomics Library” (2023).
# Several values for one entry are separate records, joined by “and”; a condition that tells them apart may be missing. Identical values can stand only once.
# How the values were obtained:
# Settings in all cases: Compound concentration 20.0 uM, Protein concentration 2.0 uM, Result type QC Liability
# [1] = target: Tyrosine-protein kinase ABL1 (Homo sapiens) (UniProt P00519)
# Tyrosine-protein kinase ABL1 (Homo sapiens), sequence (P00519 whole entry): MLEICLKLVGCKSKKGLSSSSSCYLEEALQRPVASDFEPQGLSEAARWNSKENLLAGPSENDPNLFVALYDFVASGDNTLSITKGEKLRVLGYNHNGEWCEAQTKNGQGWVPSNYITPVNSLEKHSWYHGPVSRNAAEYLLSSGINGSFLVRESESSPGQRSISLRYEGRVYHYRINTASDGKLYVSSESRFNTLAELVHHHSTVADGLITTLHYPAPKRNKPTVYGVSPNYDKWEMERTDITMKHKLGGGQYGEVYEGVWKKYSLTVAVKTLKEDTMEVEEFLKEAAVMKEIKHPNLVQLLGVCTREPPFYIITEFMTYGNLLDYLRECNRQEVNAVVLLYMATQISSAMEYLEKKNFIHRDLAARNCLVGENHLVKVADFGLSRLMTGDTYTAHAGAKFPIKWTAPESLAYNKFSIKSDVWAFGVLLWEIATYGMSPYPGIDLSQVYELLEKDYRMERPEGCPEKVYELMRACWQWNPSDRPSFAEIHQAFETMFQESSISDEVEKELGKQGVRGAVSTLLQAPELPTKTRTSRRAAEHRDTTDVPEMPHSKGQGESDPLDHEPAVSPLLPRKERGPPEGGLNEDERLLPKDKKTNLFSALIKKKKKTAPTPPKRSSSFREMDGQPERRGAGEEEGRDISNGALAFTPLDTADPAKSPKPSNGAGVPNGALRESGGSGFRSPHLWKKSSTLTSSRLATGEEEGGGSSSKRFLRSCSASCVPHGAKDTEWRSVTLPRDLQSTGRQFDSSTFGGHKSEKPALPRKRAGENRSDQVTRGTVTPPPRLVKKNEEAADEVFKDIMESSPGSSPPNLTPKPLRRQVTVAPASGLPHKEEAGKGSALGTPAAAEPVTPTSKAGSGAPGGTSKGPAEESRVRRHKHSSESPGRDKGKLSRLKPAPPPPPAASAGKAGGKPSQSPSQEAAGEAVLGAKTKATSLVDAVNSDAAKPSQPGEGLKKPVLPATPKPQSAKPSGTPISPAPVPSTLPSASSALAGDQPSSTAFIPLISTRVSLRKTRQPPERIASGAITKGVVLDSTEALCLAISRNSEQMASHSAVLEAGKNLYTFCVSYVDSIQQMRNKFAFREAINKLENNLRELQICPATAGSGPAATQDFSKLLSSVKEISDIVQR
# [2] = target: Cyclin-dependent kinase 2 (Homo sapiens) (UniProt P24941)
# [3] = target: Casein kinase I isoform delta (Homo sapiens) (UniProt P48730)
# Casein kinase I isoform delta (Homo sapiens), sequence (P48730 whole entry, looked up, canonical isoform): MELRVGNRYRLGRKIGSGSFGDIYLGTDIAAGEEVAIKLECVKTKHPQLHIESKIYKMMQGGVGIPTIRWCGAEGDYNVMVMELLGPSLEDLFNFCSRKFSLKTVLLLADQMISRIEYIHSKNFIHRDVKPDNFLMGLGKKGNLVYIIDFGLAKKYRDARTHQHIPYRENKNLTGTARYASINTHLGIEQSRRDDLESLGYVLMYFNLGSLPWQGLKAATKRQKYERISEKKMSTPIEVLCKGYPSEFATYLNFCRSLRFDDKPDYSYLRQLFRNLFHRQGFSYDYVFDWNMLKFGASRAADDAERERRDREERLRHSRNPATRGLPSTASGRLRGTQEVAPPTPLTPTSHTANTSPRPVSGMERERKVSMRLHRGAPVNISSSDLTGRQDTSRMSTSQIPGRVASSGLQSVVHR
# [4] = target: Glycogen synthase kinase-3 beta (Homo sapiens) (UniProt P49841)
# Glycogen synthase kinase-3 beta (Homo sapiens), sequence (P49841 whole entry, looked up): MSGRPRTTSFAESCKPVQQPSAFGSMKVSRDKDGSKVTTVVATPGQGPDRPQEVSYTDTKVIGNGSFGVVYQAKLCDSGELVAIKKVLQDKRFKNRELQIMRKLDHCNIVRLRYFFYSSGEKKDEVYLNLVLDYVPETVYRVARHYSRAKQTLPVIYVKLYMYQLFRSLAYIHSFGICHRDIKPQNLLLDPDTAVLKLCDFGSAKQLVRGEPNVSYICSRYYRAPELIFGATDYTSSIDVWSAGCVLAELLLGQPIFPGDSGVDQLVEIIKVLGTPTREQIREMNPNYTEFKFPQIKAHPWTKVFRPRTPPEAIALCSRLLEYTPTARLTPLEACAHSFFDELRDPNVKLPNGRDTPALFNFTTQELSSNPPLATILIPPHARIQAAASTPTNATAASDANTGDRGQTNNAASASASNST
# [5] = target: Mitogen-activated protein kinase 1 (Homo sapiens) (UniProt P28482)
# Mitogen-activated protein kinase 1 (Homo sapiens), sequence (P28482 whole entry): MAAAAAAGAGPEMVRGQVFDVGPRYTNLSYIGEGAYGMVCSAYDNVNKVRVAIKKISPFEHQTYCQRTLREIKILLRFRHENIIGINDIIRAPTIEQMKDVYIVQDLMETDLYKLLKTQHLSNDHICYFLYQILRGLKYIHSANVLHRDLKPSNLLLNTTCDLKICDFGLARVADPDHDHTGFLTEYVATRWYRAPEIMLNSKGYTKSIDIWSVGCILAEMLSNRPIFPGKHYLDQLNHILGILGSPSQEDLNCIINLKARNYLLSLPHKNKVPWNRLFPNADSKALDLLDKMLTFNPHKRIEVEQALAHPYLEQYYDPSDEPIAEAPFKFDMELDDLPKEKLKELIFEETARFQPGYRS
# [6] = target: T1, Aurora kinase A (Homo sapiens) (UniProt O14965)
# T1 sequence (whole entry): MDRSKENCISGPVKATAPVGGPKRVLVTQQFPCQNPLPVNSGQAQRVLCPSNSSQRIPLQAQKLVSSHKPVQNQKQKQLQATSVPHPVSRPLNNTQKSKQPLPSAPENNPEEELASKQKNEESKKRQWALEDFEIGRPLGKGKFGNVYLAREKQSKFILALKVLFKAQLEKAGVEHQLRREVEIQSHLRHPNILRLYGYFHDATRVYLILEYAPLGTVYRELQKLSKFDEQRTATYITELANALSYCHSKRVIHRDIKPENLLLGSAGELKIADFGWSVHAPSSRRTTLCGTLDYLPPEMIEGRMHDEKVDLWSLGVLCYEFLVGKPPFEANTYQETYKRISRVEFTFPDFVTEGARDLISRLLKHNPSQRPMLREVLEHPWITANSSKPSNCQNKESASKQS
Compound,ΔTm [1],ΔTm [2],ΔTm [3],ΔTm [4],ΔTm [5],ΔTm [6]
O=C(O)c1cc2cc(Cc3cccnc3)ccc2o1,0.65 °C,0.63 °C,0.07 °C,0.46 °C,-0.29 °C,-0.17 °C
CCc1cc2c(cc1N1CCC(N3CCOCC3)CC1)C(C)(C)c1[nH]c3cc(C#N)ccc3c1C2=O,0.88 °C,1.02 °C,0.16 °C,0.18 °C,0.1 °C,-0.02 °C
COc1cc(-c2cc([C@H](O)C3CC3)n3ncnc(N)c23)ccc1CO,9.08 °C,0.4 °C,4.52 °C,0.91 °C,0.82 °C,1.06 °C
COc1cc(-c2cc3ncccc3c(OC[C@H]3CNC(=O)C3)n2)cc(OC)c1OC1CCOCC1,1.45 °C,-0.03 °C,2.63 °C,-0.87 °C,0.16 °C,5.56 °C
O=C(CNC(=O)c1ccc(-c2ccccc2)cc1)NC1CCCc2ccccc21 (centres undefined),0.75 °C,-0.06 °C,-1.78 °C,-2.76 °C,0.17 °C,-1.46 °C
COc1cc(CN(CCN)C(=O)N[C@@H](C)c2ccccc2)ccc1OCc1ccccc1,0.76 °C,1.02 °C,0.16 °C,-0.67 °C,0.02 °C,0.4 °C
CC(=O)c1c(C)c2cnc(Nc3ccc(N4CCNCC4)cn3)nc2n(C2CCCC2)c1=O,0.35 °C and -0.02 °C,1.06 °C and 0.93 °C,0.19 °C and 0.01 °C,0.23 °C and 0.63 °C,0.09 °C and 0.31 °C,-0.85 °C and 0.31 °C
O=C1CN(c2ccccc2F)C(NCCN2CCOCC2)=C1c1nc2cc(Br)ccc2c(=O)[nH]1,0.38 °C,0.68 °C,0.32 °C,0.31 °C,0.23 °C,0.17 °C
C=CC(=O)Nc1ccc(C(=O)Nc2[nH]nc3c2CN(C(=O)N[C@H](CN(C)C)c2ccccc2)C3(C)C)cc1,4.89 °C,3.53 °C,1.06 °C,6.48 °C,6.56 °C,7.89 °C
Cc1cc2c(-c3ccco3)cnc(N[C@@H]3CCN(C)C[C@H]3C(=O)NC3CCCCC3)c2[nH]c1=O,0.07 °C,0.91 °C,-0.09 °C,-0.51 °C,0.54 °C,0.79 °C
NCC1CCC(CNc2nc(NCc3ccccc3OC(F)(F)F)ncc2[N+](=O)[O-])CC1 (centres undefined),0.62 °C,-0.56 °C,0.19 °C,3.29 °C,-0.1 °C,1.01 °C
CO[C@H]1C[C@@H]2CC[C@@H](C)[C@@](O)(O2)C(=O)C(=O)N2CCCC[C@H]2C(=O)O[C@H]([C@H](C)C[C@@H]2CC[C@@H](O)[C@H](OC)C2)CC(=O)[C@H](C)/C=C(\C)[C@@H](O)[C@@H](OC)C(=O)[C@H](C)C[C@H](C)/C=C/C=C/C=C/1C,0.32 °C,-0.19 °C,-0.1 °C,-0.7 °C,-0.72 °C,-0.26 °C
CN1C(=O)c2c(nn(Cc3ccc(-c4cccc(F)n4)cc3)c2Nc2ccccc2)N2C1=N[C@@H]1CCC[C@@H]12,0.4 °C,0 °C,0.16 °C,3.99 °C,-0.56 °C,-0.49 °C
O=C(O)c1ccnc(N2CC(O)(c3ccc(OCc4c(-c5c(Cl)cccc5Cl)noc4C4CC4)cc3Cl)C2)c1,0.22 °C,-0.27 °C,0.41 °C,-0.81 °C,-0.58 °C,-1.95 °C
CCC(=O)N[C@H]1CC[C@@H](C(=O)N(C)c2ccc(-c3nc4ccccc4o3)cc2)C1,0.73 °C,0.83 °C,0.61 °C,-0.48 °C,0.13 °C,0.03 °C
COc1ccc(CC[C@@H](OC(=O)[C@@H]2CCCCN2C(=O)[C@H](c2cc(OC)c(OC)c(OC)c2)C2CCCCC2)c2cccc(OCCN3CCOCC3)c2)cc1OC,-1.71 °C,-1.5 °C,-2.54 °C,-2.19 °C,-0.05 °C,-0.45 °C
CN(C)C(=O)c1sc2nc(N3CCC(S(C)(=O)=O)CC3)cc(C(F)(F)F)c2c1N,-0.62 °C and 1 °C,0.58 °C and 0.19 °C,0.2 °C and 0.17 °C,-0.24 °C and -0.54 °C,-0.76 °C and 0.56 °C,-0.67 °C and 0 °C
C=CC[C@@H]1/C=C(\C)C[C@H](C)C[C@H](OC)[C@H]2O[C@@](O)(C(=O)C(=O)N3CCCC[C@H]3C(=O)O[C@H](/C(C)=C/[C@@H]3CC[C@@H](O)[C@H](OC)C3)[C@H](C)[C@@H](O)CC1=O)[C@H](C)C[C@@H]2OC,-0.14 °C,-0.14 °C,-0.31 °C,0.01 °C,-1.81 °C,-0.2 °C
Cc1c(N2CCNCC2)nc2ccc(Br)cc2c1C(=O)NC[C@H](CCC(=O)O)c1ccccc1Cl,0.01 °C,0.4 °C,0.62 °C,0.03 °C,0.18 °C,0.41 °C
